# Test results: PubChem BioAssay AID651681 (Broad Institute, 2012)
# The source made the active and inactive calls.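 How the source made its calls: active means compound with fitted CDK2 half-maximal potency at or below twice its top tested dose; inconclusive means flat curve near 30 to 70% inhibition, or poor fit; inactive means the rest.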
# Target: Cyclin-dependent kinase 2 (Homo sapiens) + Cyclin-A2 (Homo sapiens) (UniProt P20248+P24941)
# Assay: blockade of human CDK2 kinase activity – biochemical, dry powder, set 3, selectivity assay for Dyrk1A inhibitor project, dose response (AID 651681)
# Conditions: CDK2/cyclin A ADP-Glo luminescence, histone H1 peptide; series mostly up to 10 µM
# Cyclin-dependent kinase 2 (Homo sapiens) + Cyclin-A2 (Homo sapiens), sequence (P20248 whole entry, looked up, one chain of several): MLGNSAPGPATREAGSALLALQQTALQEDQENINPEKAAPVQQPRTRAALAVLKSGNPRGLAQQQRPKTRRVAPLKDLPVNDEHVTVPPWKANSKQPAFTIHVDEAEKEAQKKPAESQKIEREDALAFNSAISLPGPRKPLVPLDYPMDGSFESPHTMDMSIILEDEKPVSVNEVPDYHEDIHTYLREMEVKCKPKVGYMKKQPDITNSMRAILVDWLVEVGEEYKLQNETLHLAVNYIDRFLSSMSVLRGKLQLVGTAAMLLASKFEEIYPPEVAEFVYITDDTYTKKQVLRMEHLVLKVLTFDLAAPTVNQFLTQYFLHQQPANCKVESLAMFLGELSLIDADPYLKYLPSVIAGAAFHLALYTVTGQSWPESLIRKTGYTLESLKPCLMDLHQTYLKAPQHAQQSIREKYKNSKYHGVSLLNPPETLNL
smiles,measurement,value
COc1ccc2c(c1)[nH]c1c(C)nccc12,outcome,inactive
